Data: PubChem BioAssay (Tox21)
Active and inactive are the calls of the source. Calls come from the whole dose curve; as a rule, active = well fitted curve in the direction sought with a large enough effect in the repeat runs; inconclusive = weak or mixed curves; inactive = flat fitted curve, though single readings scatter.

experiment: qHTS assay to test for compound auto fluorescence at 460 nm (blue) in HEK293 cells (AID 720678); conditions: blue autofluorescence 405/460 nm; series mostly up to 91.3 µM
Outline: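 Blue read-out at excitation 405 nm and emission 460 nm follows overnight compound exposure of HEK293 cells at 37C in 5% CO2. Activity is given as auto fluorescence equivalency to triamterene.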

Which outcome does the source give for CCCCCCCCCCOc1cc2c(=O)c(C(=O)OCC)c[nH]c2cc1OCC here?
The outcome was “inactive”.

For Nc1c2c(nc3c1CCC3)CCCC2, which outcome is on record?
The outcome was “inactive”.

For CCCCOC(=O)CCC(C)=O, which outcome is on record?
Its outcome is “inactive”.

For O=S(=O)(O)c1cccc(S(=O)(=O)O)c1, which outcome is on record?
The outcome was “inactive”.

With CC1CCC(CO)CC1 (stereo not drawn) as the molecule, how does the outcome read?
The outcome was “inactive”.

Which outcome does the source give for COc1ccnc(CS(=O)c2nc3cc(OC(F)F)ccc3[nH]2)c1OC (stereo not drawn) here?
The outcome was “inactive”.

Which outcome does the source give for O=C(CO)[C@@H](O)[C@H](O)[C@@H](O)CO here?
The outcome was “inactive”.

Which outcome does the source give for CCOC(=O)c1cnc2c(cnn2CC)c1NN=C(C)C here?
Its outcome is “inactive”.

Which outcome does the source give for NC(CCC(=O)O)C(=O)O (stereo not drawn) here?
The outcome was “inactive”.

Which outcome does the source give for CC12CCC(C(=O)C1=O)C2(C)C (stereo not drawn) here?
Its outcome is “inactive”.

Which outcome does the source give for N[C@H](C(=O)O)[C@@H](O)c1ccc(O)c(O)c1 here?
Its outcome is “inactive”.

Which outcome does the source give for O=C(CO)[C@@H](O)[C@H](O)[C@H](O)CO here?
The outcome was “inactive”.

With FB(F)F as the molecule, how does the outcome read?
Its outcome is “inactive”.

With c1ccc(Cc2ccccc2)cc1 as the molecule, how does the outcome read?
The outcome was “inactive”.

For C1CCC2(CCCCO2)OC1, which outcome is on record?
Its outcome is “inactive”.

Which outcome does the source give for CCO[Si](OCC)(OCC)c1ccccc1 here?
The outcome was “inactive”.

Which outcome does the source give for CN(C)C(=O)Oc1ccc[n+](C)c1 here?
The outcome was “inactive”.

For Cc1ccccc1N=C(N)N=C(N)N, which outcome is on record?
Its outcome is “inactive”.

Which outcome does the source give for C=CCCC(=O)O here?
Its outcome is “inactive”.

For COc1ccccc1OCC1CNC(=O)O1 (stereo not drawn), which outcome is on record?
The outcome was “inactive”.

For CCN(Cc1ccccc1)c1ccccc1, which outcome is on record?
The outcome was “inactive”.

For CC(=O)c1ccccc1[N+](=O)[O-], which outcome is on record?
Its outcome is “inactive”.

For COc1cccc(OC)c1C(=O)N[C@@H]1C(=O)N2[C@@H]1SC(C)(C)[C@@H]2C(=O)O, which outcome is on record?
Its outcome is “inactive”.

For O=CN(CCO)CCO, which outcome is on record?
Its outcome is “inactive”.

Which outcome does the source give for CCC(C(=O)NC(=O)NC(C)=O)c1ccccc1 (stereo not drawn) here?
Its outcome is “inactive”.

For CCCOC(=O)CC, which outcome is on record?
The outcome was “inactive”.

For O=S(=O)(O)c1cc(O)c(O)c(S(=O)(=O)O)c1, which outcome is on record?
Its outcome is “inactive”.

Which outcome does the source give for CCCCCCC#CC(=O)OC here?
Its outcome is “inactive”.

experiment: qHTS assay to test for compound auto fluorescence at 590 nm (red) in HEK293 cells (AID 720679); conditions: red autofluorescence 540/590 nm; series mostly up to 91.3 µM
Outline: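 Red channel, Ex/Em 540/590nm; signal expressed as equivalency to Rose Bengal sodium. HEK293, 2,000 cells/well, 10% dialyzed FBS; 23 nL compound pinned after 4-5 hr attachment; overnight 37C/5% CO2 before reading.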

With CCCCCCCCCCOc1cc2c(=O)c(C(=O)OCC)c[nH]c2cc1OCC as the molecule, how does the outcome read?
The outcome was “inactive”.

With Nc1c2c(nc3c1CCC3)CCCC2 as the molecule, how does the outcome read?
Its outcome is “inactive”.

Which outcome does the source give for CCCCOC(=O)CCC(C)=O here?
Its outcome is “inactive”.

For O=S(=O)(O)c1cccc(S(=O)(=O)O)c1, which outcome is on record?
The outcome was “inactive”.

Which outcome does the source give for CC1CCC(CO)CC1 (stereo not drawn) here?
The outcome was “inactive”.

For COc1ccnc(CS(=O)c2nc3cc(OC(F)F)ccc3[nH]2)c1OC (stereo not drawn), which outcome is on record?
Its outcome is “inactive”.

With O=C(CO)[C@@H](O)[C@H](O)[C@@H](O)CO as the molecule, how does the outcome read?
The outcome was “inactive”.

With Cc1nc2ccc(CN(C)c3ccc(C(=O)N[C@@H](CCC(=O)O)C(=O)O)s3)cc2c(=O)[nH]1 as the molecule, how does the outcome read?
The outcome was “inactive”.

For CCCC[N+](C)(CCCC)CCCC, which outcome is on record?
Its outcome is “inactive”.

Which outcome does the source give for C=COCC1CCC(COC=C)CC1 (stereo not drawn) here?
The outcome was “inactive”.

With CCOC(=O)c1cnc2c(cnn2CC)c1NN=C(C)C as the molecule, how does the outcome read?
The outcome was “inactive”.

For NC(CCC(=O)O)C(=O)O (stereo not drawn), which outcome is on record?
The outcome was “inactive”.

For CC12CCC(C(=O)C1=O)C2(C)C (stereo not drawn), which outcome is on record?
Its outcome is “inactive”.

Which outcome does the source give for CCOC(=O)c1ccccc1 here?
Its outcome is “inactive”.

With N[C@H](C(=O)O)[C@@H](O)c1ccc(O)c(O)c1 as the molecule, how does the outcome read?
Its outcome is “inactive”.

Which outcome does the source give for O=C(CO)[C@@H](O)[C@H](O)[C@H](O)CO here?
Its outcome is “inactive”.

With FB(F)F as the molecule, how does the outcome read?
The outcome was “inactive”.

With CC(C)(C)OC(=O)c1cccc(N)c1 as the molecule, how does the outcome read?
Its outcome is “inactive”.

With c1ccc(Cc2ccccc2)cc1 as the molecule, how does the outcome read?
Its outcome is “inactive”.

For C1CCC2(CCCCO2)OC1, which outcome is on record?
The outcome was “inactive”.

With CCO[Si](OCC)(OCC)c1ccccc1 as the molecule, how does the outcome read?
Its outcome is “inactive”.

Which outcome does the source give for CN(C)C(=O)Oc1ccc[n+](C)c1 here?
Its outcome is “inactive”.

For Cc1ccccc1N=C(N)N=C(N)N, which outcome is on record?
Its outcome is “inactive”.

For C=CCCC(=O)O, which outcome is on record?
The outcome was “inactive”.

Which outcome does the source give for COc1ccccc1OCC1CNC(=O)O1 (stereo not drawn) here?
The outcome was “inactive”.

Which outcome does the source give for CCN(Cc1ccccc1)c1ccccc1 here?
The outcome was “inactive”.

Which outcome does the source give for CC(=O)c1ccccc1[N+](=O)[O-] here?
The outcome was “inactive”.

With COc1cccc(OC)c1C(=O)N[C@@H]1C(=O)N2[C@@H]1SC(C)(C)[C@@H]2C(=O)O as the molecule, how does the outcome read?
Its outcome is “inactive”.

For O=CN(CCO)CCO, which outcome is on record?
The outcome was “inactive”.

For N[C@@H](CCC(=O)O)C(=O)O, which outcome is on record?
The outcome was “inactive”.

Which outcome does the source give for CCC(C(=O)NC(=O)NC(C)=O)c1ccccc1 (stereo not drawn) here?
Its outcome is “inactive”.

For CCCOC(=O)CC, which outcome is on record?
The outcome was “inactive”.

For O=S(=O)(O)c1cc(O)c(O)c(S(=O)(=O)O)c1, which outcome is on record?
The outcome was “inactive”.

With CCCCCCC#CC(=O)OC as the molecule, how does the outcome read?
The outcome was “inactive”.

For Clc1cc(Cl)c(Cl)nc1Cl, which outcome is on record?
Its outcome is “inactive”.
